An excerpt weighted towards active compounds, which were near 2.4% of everything screened.
PTHR1 ag – activates the human parathyroid hormone receptor PTHR1. Q03431. HEK293 GP2 PTHR1 cells, GloSensor cAMP luminescence, 1 h. Potency, µM (series often up to 115 µM), hits mostly activators. 410,000 compounds, 0.075% hits. AID 743266; note: nearly all actives have a fitted effect of over 55% in size
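HEK-293-derived GP2 cells expressing PTHR1 and a GloSensor cAMP reporter, 3,000/well, plated overnight, given luciferin plus IBMX (each 0.5 mM as added) for 1 h at 37 °C, then compound for 1 h at 37 °C. Luminescence was read after 15 min at room temperature.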
TRHR enhancer – allosteric enhancers of human TRH receptor; P34981; TRHR cells, fluo-8 calcium fluorescence, EC20 TRH enhancement; enhancement, % at 2 µM; 360,000 compounds, 0.66% hits; in the data active = enhancement above about 30%
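Enhancer read-out: after compound pinning and an initial kinetic agonist-mode read, an EC20 of TRH (10 nM final) was injected and fluo-8 calcium signal (Ex 480/Em 530) followed at 1 s/cycle for 100 cycles in TRHR-expressing cells.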
TRHR agonist – agonists of human TRH receptor | P34981 | activation, % at 2 µM | 360,000 compounds, 0.18% hits | TRHR cells, calcium flux fluo-8, FDSS agonist mode | AID 493084; in the data active = activation above about 30%
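TRHR-expressing cells, plated overnight in medium with 10% serum, were loaded with fluo-8 calcium dye at room temperature. After a 10 s baseline, library compound was pin-added and calcium release was recorded kinetically (ex 480/em 530) as agonist response.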
GLP1R ag – GLP-1 receptor (human) agonism; P43220; HEK293 GLP-1R CRE-luciferase, luminescence, 4-6 h; cells express a hypersensitive GLP-1R form; 380,000 compounds, 0.007% hits; Potency, µM (titrated, usually from 45.6 µM), most hits filed as activators
Target sequence (P43220 whole entry, looked up): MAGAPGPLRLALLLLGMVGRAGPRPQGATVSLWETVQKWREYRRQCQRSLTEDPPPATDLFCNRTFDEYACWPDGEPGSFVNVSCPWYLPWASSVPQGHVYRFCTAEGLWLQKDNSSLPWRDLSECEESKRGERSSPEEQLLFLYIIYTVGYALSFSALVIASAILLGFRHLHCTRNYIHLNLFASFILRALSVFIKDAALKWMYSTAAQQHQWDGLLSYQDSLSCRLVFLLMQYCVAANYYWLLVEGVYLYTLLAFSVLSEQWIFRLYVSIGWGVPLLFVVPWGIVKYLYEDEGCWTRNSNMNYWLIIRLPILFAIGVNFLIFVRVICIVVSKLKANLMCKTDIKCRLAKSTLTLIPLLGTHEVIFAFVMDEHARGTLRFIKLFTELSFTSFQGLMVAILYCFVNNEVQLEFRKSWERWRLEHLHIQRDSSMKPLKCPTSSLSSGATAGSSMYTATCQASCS
HEK293 tox – cytotoxic in the GLP-1 receptor inverse agonist counter-screen; HEK293 cAMP-luciferase reporter cells, luminescence, 24 h; Potency, µM (titrated, usually from 38.3 µM), actives largely listed as inhibitors; 410,000 compounds, 0.13% hits; AID 624418;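 note: loss of luciferase light is scored as toxicity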
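Seeding density was 200 cells/uL; after overnight-length (12 h) culture, 23 nL compounds went on for 24 h at 37 °C. Readout used a luciferase detection reagent, luminescence taken after 12 min at room temperature.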
GLP1R inv ag – GLP-1 receptor (human) inverse agonism; P43220; HEK293 GLP-1R CRE-luciferase, luminescence, 24 h; GLP-1R form is constitutively active; Potency, µM (titrated, usually from 38.3 µM), hits mostly inhibitors; 410,000 compounds, 1.6% hits; AID 624417; note: nearly all actives have a fitted effect of over 55% in size
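qHTS in 1536-well format: reporter HEK293 cells expressing constitutive GLP-1R activity in DMEM + 10% Nu serum, 24 hr with compounds at 37 deg C, luminescence read after 12 min with detection reagent.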
Numbers stand for hits; . = inactive; ? = inconclusive; / = no result given. Unless noted, calls come from the whole dose curve; as a rule, active = well fitted curve in the direction sought with a large enough effect; inconclusive = small, poorly fitted or top-dose-only effect, or another doubt; inactive = no such curve, though single readings can be large; an effect the other way counts as inactive or inconclusive.

SMILES	PTHR1 ag	TRHR enhancer	TRHR agonist	GLP1R ag	HEK293 tox	GLP1R inv ag
CCCCc1ccc(NC(=O)C2CCCC2)cc1	.	/	/	.	.	10µM
CN(C)c1ccc(CC2C(=O)Nc3ccccc32)cc1 (stereo not given)	.	.	.	.	.	.
CCOC(=O)Cc1csc(NC(=O)Nc2ccc(Cl)cc2)n1	.	.	.	.	.	11µM
CCCNC(=O)NC(=O)CSc1nc2ccccc2n1CC(C)C	.	.	.	.	.	?
O=C(CN1C(=O)NC2(CCOc3ccccc32)C1=O)Nc1cccc(Cl)c1 (stereo not given)	.	.	.	.	.	10µM
O=C(NCC1CCCO1)C(c1cccs1)N(Cc1ccccc1Cl)C(=O)c1ccc(-c2ccccc2)[nH]1 (stereo not given)	.	.	.	.	.	2.5µM
N#Cc1cc(C(=O)c2cc(F)ccc2O)cn(-c2nccs2)c1=O	.	.	183	.	.	.
COc1cccc(NC(=S)N(CCCN2CCC(C)CC2)Cc2cccs2)c1	.	30.3	.	.	.	?
Cc1ccc(Cl)cc1N1CCN(C(=O)c2cccn2-c2nnc(N3CCCCC3)s2)CC1	.	.	.	/	.	.
O=C(CNC(c1ccccc1)c1ccccc1)NCc1ccccc1Cl	.	.	.	.	.	10µM
CCN(CC(=O)Nc1ccc(NC(C)=O)cc1)C(=O)c1ccc2c(c1)OCO2	.	.	.	.	.	.
O=S1(=O)N=C(N/N=C/C=C/c2ccccc2)c2ccccc21	.	.	.	.	.	.
CCc1cccc2c(C(=O)C(NCCCOC)c3ccccc3)c[nH]c12 (stereo not given)	.	.	.	.	?	?
COc1ccccc1OCC(=O)NNC(=O)C1CCN(c2ncnc3sc(C)c(C)c23)CC1	.	.	.	.	.	?
CC1(C)CC(NC(=O)C2CCCCC2C(=O)O)CC(C)(C)N1 (stereo not given)	.	.	.	.	.	.
Cn1cc(Br)c(C(=O)NC(=S)Nc2ccc(S(N)(=O)=O)cc2)n1	.	.	.	.	.	.
Oc1c(C(c2ccc(Br)cc2)N2CCOCC2)sc2nc(-c3ccco3)nn12 (stereo not given)	.	.	.	/	.	.
O=C(Nc1cccc(C(F)(F)F)c1)Nc1ccc2snnc2c1	.	.	.	.	.	11.2µM
COCCNC(=O)NC(=O)COC(=O)c1ccc2[nH]c3c(c2c1)CCCC3	.	.	.	.	?	?
COc1cc(-c2nnc(CSc3nnc(Nc4ccc(C(C)C)cc4)s3)o2)cc(OC)c1OC	.	.	.	.	11µM	?
Cc1ccc(CNC(=O)c2nc(SCc3ccc(C)cc3)ncc2Cl)cc1	.	.	.	/	.	.
CN(Cc1cnn(-c2ccccc2)c1)C(=O)c1cccc(S(=O)(=O)N(C)c2ccccc2)c1	.	/	/	.	.	10µM
O=C(Nc1ccncc1)Nc1ccc(F)c(Cl)c1	.	36	.	.	.	?
CN1CCN(S(=O)(=O)c2ccc(N3CCN(C(c4ccccc4)c4ccccc4)CC3)nc2)CC1	.	.	.	.	.	.
Oc1ccccc1N1CCN(c2ncccn2)CC1	.	.	.	.	.	.
SMILES	PTHR1 ag	TRHR enhancer	TRHR agonist	GLP1R ag	HEK293 tox	GLP1R inv ag
COC(=O)c1ccc(NC(=O)CSCc2ccccc2C)cc1	.	40	.	.	.	?
Cc1ccc(CN2C(=O)c3ccccc3Sc3ccc(C(=O)NCCN4CCOCC4)cc32)cc1	.	.	.	.	?	6.31µM
O=C(CSc1nnc(-c2ccco2)n1Cc1ccccc1)OC1CCCCC1	.	.	.	.	.	10µM
COC(=O)c1c(NC(=O)CSc2nc3ccccc3c(=O)n2Cc2ccco2)sc(C)c1C	.	.	.	.	.	.
COc1cc(/C=c2\s/c(=C(/C#N)C(=O)N3CCCC3)n(-c3ccccc3)c2=O)ccc1O	.	.	71.5	.	.	.
CC1=C(C(=O)OCc2ccc3c(c2)OCO3)C(c2ccccc2OCc2ccccc2)NC(=O)N1 (stereo not given)	.	.	.	.	.	.
COc1ccccc1OCC(=O)N/N=C1\CCCCc2ccccc21	.	.	.	.	.	10µM
Cc1cc(Cl)ccc1NC(=O)CN1C(=O)NC2(CCCC2)C1=O	.	.	.	.	.	.
Cc1cc(NC(=O)CSc2nc(C(C)C)nc3sc4c(c23)CCCC4)no1	.	.	.	.	?	.
COc1ccc(C(=O)Nc2nc3ccccc3[nH]2)cc1	.	.	.	.	?	?
Clc1ccc(/C=N\Nc2ccccc2)cc1	.	.	.	.	.	4µM
O=C(CN1C(=O)C(c2ccc(F)cc2)=NC12CCCC2)Nc1ccc(F)cc1	.	.	.	.	.	?
COc1cccc(/C=C2\SC(=S)N(CCCC(=O)N(CCO)c3ccccc3)C2=O)c1	.	.	.	.	.	4.5µM
CCCCN1C(=O)C(O)(CC(=O)c2ccc(C)cc2C)c2cc(Br)ccc21 (stereo not given)	.	.	.	/	.	10µM
CCOc1cc(N2CCOCC2)c(OCC)cc1NC(=O)CN1CCc2ccccc2C1	.	.	.	.	.	4.5µM
CN(C)CC/C=C1/c2cc(F)ccc2Sc2ccc(Cl)cc21	.	/	/	.	?	10µM
CCOC(=O)c1sc(N)c(C#N)c1CSc1nnc(C2CC2)n1N	.	.	.	.	.	.
Cc1ccccc1NC(=S)NC(=O)c1cc(-c2ccccc2)nc2ccccc12	.	.	.	.	.	7.9µM
CC(CC(=O)O)CC(=O)N1CCN(S(=O)(=O)c2cccs2)CC1 (stereo not given)	.	.	.	.	.	.
Cc1cc(C)c(S(=O)(=O)N2CCCCC2)cc1N(C)S(=O)(=O)c1ccc(Cl)cc1	.	.	.	.	.	13µM
Cc1ccc(S(=O)(=O)N2CCOCC2)cc1NC(=O)COc1cccc(Oc2ccccc2)c1	.	.	.	.	.	10µM
COc1ccc(CN(C(=O)c2snc(C(N)=O)c2N)C(C(=O)NC2CCCC2)c2ccc(OC)cc2)cc1 (stereo not given)	.	.	.	.	.	?
COc1ccc(OC)c(NC(=O)Cc2c(C)n(C(=O)c3ccc(Cl)cc3)c3ccc(OC)cc23)c1	.	.	.	/	.	.
Cc1cc(C(=O)COC(=O)c2ccc(O)cc2)c(C)n1CCc1ccc(F)cc1	.	33	.	.	.	?

Screening results: PubChem BioAssay, National Center for Advancing Translational Sciences (NCATS)
